# Assay results from PubChem BioAssay AID1578 (Sanford-Burnham Center for Chemical Genomics, 2009).
# In all, about 290,000 compounds went through this assay and about 3,000 (1%) were called active. Rule as the data show it: active = inhibition mostly above about 36% (no sharp cut-off); inactive = mostly below about 34%. The full list was thinned out, with actives kept by preference.
# Experiment: NOD1 signaling inhibitors, primary screen, cell-based, luminescence, uHTS (AID 1578);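 also: HEK-293T reporter cells stimulated with the NOD1 agonist gamma-tri-DAP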
# Conditions: NOD1-driven NF-kB luciferase reporter cells, at 4 µM, active compounds read high
row,Compound,inhibition
1,Cc1ccc(/C=C2/SC(=S)N(CCC(=O)N3CCN(c4ccccc4)CC3)C2=O)cc1,5.7% (inactive)
2,Cc1c(C)n(-c2ccccc2)c2ncnc(NCCN(C)C)c12,1.2% (inactive)
3,COc1cccc(NC(=S)N2c3ccccc3CC2C)c1 (stereo not given),-26.6% (inactive)
4,COc1cc2[nH]c(C(=O)NN)c(N)c2cc1OC,-7.9% (inactive)
5,Cc1cc(C(=O)NC2CCCc3c2cnn3-c2cccc(C)c2C)no1 (stereo not given),11.2% (inactive)
6,Cc1ccn2c(NCc3ccc4c(c3)OCO4)c(-c3ccc(O)cc3)nc2c1,3.7% (inactive)
7,COC(=O)CN1C(=O)C2(C(C#N)=C(N)Oc3ccccc32)C2=C1CC(C)(C)CC2=O (stereo not given),1.7% (inactive)
8,COC(=O)C1=C(Cn2cnc3ccccc32)NC(=O)NC1c1cc(C)ccc1C (stereo not given),14.7% (inactive)
9,O=C(CN1C(=O)NC2(CCCCCCC2)C1=O)NC1CCCc2ccccc21 (stereo not given),-29.3% (inactive)
10,COc1cc(OC)cc(OCC(O)Cn2cnc(-c3ccccc3)c2)c1 (stereo not given),-19.2% (inactive)
11,COc1ccc(C2NCCn3cccc32)cc1 (stereo not given),112% (active)
12,C=C1CC2C=C(NC(C)=O)CC(C1)C2 (stereo not given),-6.6% (inactive)
13,COCCN(C(=O)CCC(=O)Nc1cc(C)on1)C(C(=O)NC1CCCC1)c1ccccc1C (stereo not given),-13.7% (inactive)
14,Cc1c(NS(=O)(=O)c2ccc3c(c2)NC(=O)CC(=O)N3)cccc1[N+](=O)[O-],-6.1% (inactive)
15,CCCc1ccc(-c2ccc(/C=C/C(=O)O)cc2)nc1,76.4% (active)
16,Cc1cc(Cl)cc(C)c1OCCNCc1ccccc1,-43.1% (inactive)
17,O=C(/C=C/c1ccc([N+](=O)[O-])cc1)Nc1ncc([N+](=O)[O-])s1,54.9% (active)
18,COCCc1nnc(NC(=O)C23CC4CC(CC(C4)C2)C3)s1,-34.2% (inactive)
19,CCOc1cc(C(=O)Nc2ccc([N+](=O)[O-])cn2)cc(OCC)c1OCC,-21.2% (inactive)
20,C=C1C(=O)C=C[C@]2(C)C[C@@H]3OC(=O)[C@](C)(O)[C@H]3C[C@@H]12,33.2% (active)
21,O=C(NC(=S)Nc1cccc2[nH]ncc12)c1ccccc1,68.4% (active)
22,CCOC(=O)c1ccc(N2C(=O)C(C)=C(C)C2=O)cc1,-37.3% (inactive)
23,CCOC(=O)c1ccccc1NC(=O)c1cc2ccccc2o1,-31.6% (inactive)
24,O=C(CSc1nc2ccccc2s1)NC1CCCC1,9.6% (inactive)
25,Cn1ncc(Cl)c1C(=O)Nc1sc2c(c1C(N)=O)CCC2,-24.6% (inactive)

row,Compound,inhibition
1,COc1ccc(N(C(=O)Cn2nnc(-c3ccc(F)cc3)n2)C(C)C(=O)NC2CCCC2)cc1 (stereo not given),-22.6% (inactive)
2,N#Cc1c(-c2ccccc2)nc(SCc2ccc(Cl)cc2)[nH]c1=O,-2.4% (inactive)
3,COc1ccc(C(=O)C(CN2CCCC2)c2ccccc2)cc1 (stereo not given),78.7% (active)
4,CCn1c(=O)c(C(=O)NCc2ccccc2)c(O)c2ccccc21,-12.4% (inactive)
5,CCOC(=O)CNC(c1ccccc1)c1cc(Br)ccc1NC(C)=O (stereo not given),-27.2% (inactive)
6,COc1cccc(NC(C)C(=O)N2CC(C)OC(C)C2)c1 (stereo not given),-26.3% (inactive)
7,O=S(=O)(NCc1ccc2c(c1)OCO2)c1c(F)cc(F)cc1Br,-29.4% (inactive)
8,O=C(NCc1ccccc1)C(=O)Nc1cccc(C(=O)O)c1,39.8% (active)
9,O=S(=O)(c1ccc(F)cc1)N1CCN(CC(O)COc2ccccc2F)CC1 (stereo not given),-0.6% (inactive)
10,COc1cccc2cc(C(=O)C3=C(O)C(=O)N(CCN4CCOCC4)C3c3ccc(C(C)(C)C)cc3)oc12 (stereo not given),-11.6% (inactive)
11,COc1cc(/C=N/O)ccc1OCc1ccc(Cl)cc1,-6.6% (inactive)
12,CCCCCCn1c(CN2CCCCC2C)nc2c1c(=O)n(C)c(=O)n2C (stereo not given),-20.6% (inactive)
13,Oc1cccc(/C=N/Nc2cccc3cccnc23)c1,-66.8% (inactive)
14,COc1ccc2sc3ccccc3c(=O)c2c1OC,97.4% (active)
15,Cc1cc(CNC(=O)c2cccc([N+](=O)[O-])c2)c2ccccc2n1,47.9% (active)
16,CCCCN(CC)S(=O)(=O)c1c(C)[nH]c(=O)[nH]c1=O,-34.4% (inactive)
17,COc1ccccc1C(=O)Nc1ccccc1C(=O)NCc1ccco1,25.7% (inactive)
18,CN1CCN(c2ncnc3sc(-c4ccccc4)cc23)CC1,32% (inactive)
19,O=C(Cc1cccc2ccccc12)N/N=C1\CCCc2ccccc21,13% (inactive)
20,O=C(CN1C(=O)c2ccccc2S1(=O)=O)c1ccccc1,-2.1% (inactive)
21,CCOC(=O)C1=C(CC)Nc2ccccc2N=C1NC(=O)CCN1C(=O)C2CCCCC2C1=O (stereo not given),-14.8% (inactive)
22,O=C(Oc1ccc(Br)cc1C(=S)N1CCOCC1)c1ccc(F)cc1,-9.9% (inactive)
23,FC(F)(F)COc1nc(N2CCOCC2)nc(N(c2ccccc2)c2ccccc2)n1,-30.9% (inactive)
24,O=C(/C=C/c1ccccc1)c1ccccn1,-15.9% (inactive)
25,Cc1cc(C(=O)CN2C(=O)c3ccccc3C2=O)c(C)n1Cc1cccs1,13.2% (inactive)

row,Compound,inhibition
1,CSc1nnc(CNS(=O)(=O)c2ccc(Cl)cc2)n1C,-7.4% (inactive)
2,Cc1cc2c3c(c1)C(C)(c1ccccc1)CC(C)(C)N3C(=O)C21C(C#N)=C(N)OC2=C1C(=O)CC(C)(C)C2 (stereo not given),77.1% (active)
3,CC(C)CNC(=S)N1CCC(C(=O)c2ccc(F)cc2)CC1,61.7% (active)
4,O=C(O)c1cccc(COc2ccc(CO)cc2Cl)c1,99.2% (active)
5,O=C(Nc1ccc([N+](=O)[O-])cc1)c1nc[nH]c1C(=O)NC1CCCCC1,80.7% (active)
6,CN1CCN(C(=O)C2CCCN(S(=O)(=O)c3ccc(F)cc3)C2)CC1 (stereo not given),-7.3% (inactive)
7,O=C(c1ccc(Br)cc1)C(CN1CCOCC1)c1ccccc1 (stereo not given),5.4% (inactive)
8,O=[N+]([O-])c1ccc(N2CCN(Cc3cccc([N+](=O)[O-])c3)CC2)cc1,11.9% (inactive)
9,N#C/C(=C\c1ccc(F)c(Cl)c1)S(=O)(=O)c1ccccn1,0.3% (inactive)
10,CC(C)(C)OC(=O)N1CCOCCOCCN(C(=O)OC(C)(C)C)CCOCCOCC1,4.4% (inactive)
11,CCSc1nc(N)nc(-c2cccs2)c1C#N,-29% (inactive)
12,CCOc1ccccc1NC(=O)C(C)CC (stereo not given),-23.5% (inactive)
13,O=C(Nc1ccc(S(=O)(=O)Nc2nccs2)cc1)c1ccc(N2C(=O)c3ccccc3C2=O)cc1,-25.2% (inactive)
14,CN(C(=O)CN1CCN(c2ccccc2F)CC1)C1CCCc2ccccc21 (stereo not given),-20.5% (inactive)
15,C=CCc1cccc(/C=N/NC(=O)C(C)Nc2cccc(C)c2)c1O (stereo not given),53.5% (active)
16,CCOc1ccc(N2C(=O)CC(NCCNc3ccc(C(=O)c4cccs4)cc3)C2=O)cc1 (stereo not given),-13.5% (inactive)
17,C/C(CC(=O)Nc1ccc2c(c1)OCCO2)=N\NC(=O)Cc1ccc(Cl)cc1,-8.8% (inactive)
18,COc1cccc(C(=O)N2CCC(n3nccc3NC(=O)CCOc3ccccc3)CC2)c1,-25.4% (inactive)
19,CCO[C@@H]1OC(C(=O)N2CCN(C)CC2)=C[C@H](c2csc3ccccc23)[C@H]1CCCO,-18% (inactive)
20,Cc1nc2sc(C(N)=O)c(N)c2c(C)c1CC(=O)c1ccccc1,84.2% (active)
21,O=C(N/N=C/c1cc(Br)cc([N+](=O)[O-])c1O)c1ccc(NC(=O)c2ccc(F)cc2)cc1,7% (inactive)
22,N#Cc1cc2c(nc1SCc1cccnc1)CCCC2,-35.1% (inactive)
23,O=C(O)CNC(=O)CCN1C(=O)c2ccccc2C1=O,-13.4% (inactive)
24,Cc1ccc2[nH]c3c(c2c1)CCNC3=O,-41.5% (inactive)
25,O=S(=O)(Nc1nc2ccccc2nc1Nc1cccc(S(=O)(=O)N2CCCCC2)c1)c1ccccc1,98.4% (active)

row,Compound,inhibition
1,O=C(c1ccccc1)N1CCN2C(=O)c3ccccc3C12c1ccc(Cl)cc1 (stereo not given),-44.9% (inactive)
2,Cc1cccc(C)c1Nc1nnc(SCc2nc3ccccc3s2)s1,-39.5% (inactive)
3,Cc1ccc(Nc2nc(N)nc(CSc3nccn3C)n2)c(C)c1,-29.9% (inactive)
4,O=C(COC(=O)c1cccc(O)c1)NCc1ccc2c(c1)OCO2,-14.3% (inactive)
5,NC(=O)c1cccc(NC(=O)Nc2ccc(Cl)cc2)c1,9.4% (inactive)
6,CCOC(=O)C(CCCOc1ccccc1)C(=O)OCC,10.5% (inactive)
7,Cn1cc2ccc([N+](=O)[O-])cc2n1,-6.5% (inactive)
8,CCCn1c(SCC(=O)Nc2nonc2C)nnc1-c1ccoc1C,-22.4% (inactive)
9,CCOC(=O)CON1C(=O)C(=O)N(OCC(=O)OCC)C2CCCCC21 (stereo not given),-26.3% (inactive)
10,CCn1c(=O)c([N+](=O)[O-])c(N2CCSCC2)c2ccccc21,8.8% (inactive)
11,Cn1c(N)c(C(=O)COC(=O)c2ccc(Cl)c(S(=O)(=O)N3CCCCC3)c2)c(=O)n(C)c1=O,64.3% (active)
12,COc1cc(/C=C/CO)cc(OC)c1OC/C=C(\C)CCC=C(C)C,0.8% (inactive)
13,Cc1cc(OCCCn2ccnc2)cc(C)c1Cl,7.6% (inactive)
14,COc1ccc(CCN2CC(C(=O)NC3CCCCC3)CC2=O)cc1OC (stereo not given),-2% (inactive)
15,COc1ccccc1NC(=S)NC(=O)/C=C/c1ccco1,-34.4% (inactive)
16,O=C(Oc1ccc2ccc(=O)oc2c1)C1CCCCC1,-28.4% (inactive)
17,COc1ccc(Oc2cnc3ccccc3n2)cc1,60.3% (active)
18,COCCCNC(=S)NNC(=O)Cn1nc(C)c(Br)c1C,0.3% (inactive)
19,CCCc1ccc(S(=O)(=O)NCC2CCCN2CC)cc1 (stereo not given),-7.8% (inactive)
20,CCOC(=O)c1ccc(NC(=O)CN2C(=O)C(CC)SC(CC)C2=O)cc1 (stereo not given),-15.5% (inactive)
21,COc1ccc(C(=O)C(CN2CCOCC2)c2ccccc2)cc1 (stereo not given),38% (inactive)
22,CCOc1ccc(C(C)NC(=S)NCc2ccc(F)cc2)cc1 (stereo not given),8.6% (inactive)
23,COc1ccc(NC(=O)[C@@H]2[C@@H]3C(=O)N(C4CCCCC4)C(=O)[C@@H]3C3c4ccccc4C=CN32)cc1 (stereo not given in full),-4.8% (inactive)
24,Cc1ccc(C(=O)Nc2cc3ccccc3oc2=O)cc1,85.5% (active)
25,COc1cc(/C=C(\C#N)C(N)=O)ccc1OS(=O)(=O)c1ccc(C)cc1,14.7% (inactive)
